In PubChem BioAssay (Tox21):
Where “and” joins values, the source holds several entries; their conditions need not be identical. Equal entries are not always repeated. Results filed as inconclusive are left out. Where a call stands in place of a potency, no number is given. Where a structure was tested more than once in an assay, its records may differ in their call. Calls of active or inactive are those of the source. Unless noted, calls follow the shape of the dose curve; as a rule, active = well fitted curve in the direction sought with a large enough effect in the repeat runs; inconclusive = weak or mixed curves; inactive = no such curve, though single readings can be large; an effect the other way counts as inactive or inconclusive.

Experiments:
[1] = qHTS assay to identify small molecule antagonists of the androgen receptor (AR) signaling pathway using the MDA cell line in the presence of 0.5 nM R1881 - cell viability counter screen (AID 1259242); also: nearly all actives have a fitted effect of over 45% in size; also: potency is read from the fitted curve at half-maximal effect
Summary of the method: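 R1881 at 0.5 nM final stimulated MDA-kb2 cells during 16 hr compound treatment at 37C. Cytotoxicity read: CellTiter-Fluor fluorescence after 30 min.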

[2] = target: Androgen receptor (Homo sapiens) (UniProt P10275); assay: qHTS assay to identify small molecule antagonists of the androgen receptor (AR) signaling pathway using the MDA cell line in the presence of 0.5 nM R1881 (AID 1259243); also: nearly all actives have a fitted effect of over 50% in size; also: potency is read from the fitted curve at half-maximal effect
Summary of the method: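 We exposed MDA-kb2 cells to compounds under 0.5 nM R1881 stimulation for 16 hr at 37C and quantified MMTV-driven luciferase by luminescence.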

[3] = qHTS assay to identify small molecule phospholipidosis (PLD) inducers (AID 1259344; active = well fitted curve in the direction sought with a large enough effect; an effect the other way counts as inactive or inconclusive)
Summary of the method: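 Phospholipidosis is scored by imaging LipidTOX-stained pits in HepG2 cells exposed to compound for 24 h at 37 C; pit counts and integrated intensities per well and per cell serve as outputs.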

[4] = qHTS assay to identify small molecule HDAC inhibitors (AID 1259364); also: potency is read from the fitted curve at half-maximal effect;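 also: wild-type HCT-116 cells with endogenous class I/II HDAC activity; nearly all actives have a fitted effect of over 45% in size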
Summary of the method: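 Relative class I and II HDAC activity is taken from the luminogenic signal in HCT-116 cells, with compound exposure 2 hr and reagent development 30 min at room temperature.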

[5] = qHTS assay to identify small molecule antagonists of the sonic hedgehog signaling (Shh) pathway - cell viability counter screen (AID 1259367); also: nearly all actives have a fitted effect of over 55% in size; also: potency is read from the fitted curve at half-maximal effect
Summary of the method: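 Cells: 3T3 Gli1-Luc, 2,000/well, 4 hr pre-incubation. Compounds in DMSO, then conditioned medium. Incubation 24 hr, 37C, 5% CO2. CellTiter-Fluor at 23 hr, 1 hr, fluorescence.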

[6] = qHTS assay to identify small molecule agonists of the sonic hedgehog signaling (Shh) pathway (AID 1259368; calls by dose curve;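 also: NIH/3T3-derived 3T3Gli1-Luc cells carrying a stable Gli1-driven firefly luciferase reporter; series mostly up to about 92 µM; nearly all actives have a fitted effect of over 15% in size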)
Summary of the method: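 Mouse fibroblast (NIH/3T3) reporter cells with stably integrated Gli1-Luc were treated 24 hr with compound; firefly luciferase luminescence served as the read-out.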

[7] = qHTS assay to identify small molecule antagonists of the sonic hedgehog signaling (Shh) pathway (AID 1259369; calls by dose curve; also: nearly all actives have a fitted effect of over 45% in size; also: potency is read from the fitted curve at half-maximal effect)
Summary of the method: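 Conditioned medium drives Shh signalling in 3T3Gli1-Luc cells; compounds in DMSO co-applied, 24hr at 37 C, then luciferase luminescence.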

[8] = qHTS assay to identify small molecule HDAC inhibitors - cell viability counter screen (AID 1259365); also: series mostly up to about 92 µM; nearly all actives have a fitted effect of over 50% in size
Summary of the method: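 HCT-116 (wild type), 1,500 cells/well, overnight 37C/5% CO2; compound in DMSO 2hr; CellTiter-Glo 30min RT; luminescence read.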

[9] = qHTS assay to identify small molecule agonists of the sonic hedgehog signaling (Shh) pathway - cell viability counter screen (AID 1259366); also: nearly all actives have a fitted effect of over 50% in size; also: potency is read from the fitted curve at half-maximal effect
Summary of the method: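 CellTiter-Fluor fluorescence read-out, 1 hr at 37C, added after 23hr compound exposure. Cells: 3T3 Gli1-Luc, an NIH/3T3 clone with stably integrated Gli1-Luc reporter, plated 4hr before compound.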

[10] = target: Estrogen receptor (Homo sapiens) (UniProt P03372); assay: qHTS assay to identify small molecule antagonists of the estrogen receptor alpha (ER-alpha) signaling pathway using the BG1 cell line in the presence of 0.1 nM 17-beta-estradiol (AID 1259244); also: nearly all actives have a fitted effect of over 50% in size
Summary of the method: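 VM7Luc4E2; 4xERE-luciferase; 0.1 nM E2 final; 22 h co-incubation, 37C; ONE-Glo luminescence after 30 min at room temperature.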

Estrogen receptor (Homo sapiens), sequence (P03372 whole entry, looked up): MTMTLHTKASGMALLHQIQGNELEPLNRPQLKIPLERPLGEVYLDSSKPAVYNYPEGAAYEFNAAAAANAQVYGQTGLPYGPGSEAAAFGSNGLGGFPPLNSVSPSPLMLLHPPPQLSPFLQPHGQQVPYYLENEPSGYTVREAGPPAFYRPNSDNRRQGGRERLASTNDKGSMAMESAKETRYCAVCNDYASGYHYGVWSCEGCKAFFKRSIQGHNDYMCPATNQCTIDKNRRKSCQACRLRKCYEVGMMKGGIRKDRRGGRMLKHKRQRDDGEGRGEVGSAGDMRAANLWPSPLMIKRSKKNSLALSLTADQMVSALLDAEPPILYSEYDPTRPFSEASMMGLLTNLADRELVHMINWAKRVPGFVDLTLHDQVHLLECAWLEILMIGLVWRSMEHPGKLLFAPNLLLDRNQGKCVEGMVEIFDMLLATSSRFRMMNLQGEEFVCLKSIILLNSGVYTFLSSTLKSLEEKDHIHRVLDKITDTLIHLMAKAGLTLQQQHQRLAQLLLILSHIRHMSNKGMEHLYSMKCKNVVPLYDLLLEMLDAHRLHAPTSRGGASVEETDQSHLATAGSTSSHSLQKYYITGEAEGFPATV
Androgen receptor (Homo sapiens), sequence (P10275 whole entry, looked up): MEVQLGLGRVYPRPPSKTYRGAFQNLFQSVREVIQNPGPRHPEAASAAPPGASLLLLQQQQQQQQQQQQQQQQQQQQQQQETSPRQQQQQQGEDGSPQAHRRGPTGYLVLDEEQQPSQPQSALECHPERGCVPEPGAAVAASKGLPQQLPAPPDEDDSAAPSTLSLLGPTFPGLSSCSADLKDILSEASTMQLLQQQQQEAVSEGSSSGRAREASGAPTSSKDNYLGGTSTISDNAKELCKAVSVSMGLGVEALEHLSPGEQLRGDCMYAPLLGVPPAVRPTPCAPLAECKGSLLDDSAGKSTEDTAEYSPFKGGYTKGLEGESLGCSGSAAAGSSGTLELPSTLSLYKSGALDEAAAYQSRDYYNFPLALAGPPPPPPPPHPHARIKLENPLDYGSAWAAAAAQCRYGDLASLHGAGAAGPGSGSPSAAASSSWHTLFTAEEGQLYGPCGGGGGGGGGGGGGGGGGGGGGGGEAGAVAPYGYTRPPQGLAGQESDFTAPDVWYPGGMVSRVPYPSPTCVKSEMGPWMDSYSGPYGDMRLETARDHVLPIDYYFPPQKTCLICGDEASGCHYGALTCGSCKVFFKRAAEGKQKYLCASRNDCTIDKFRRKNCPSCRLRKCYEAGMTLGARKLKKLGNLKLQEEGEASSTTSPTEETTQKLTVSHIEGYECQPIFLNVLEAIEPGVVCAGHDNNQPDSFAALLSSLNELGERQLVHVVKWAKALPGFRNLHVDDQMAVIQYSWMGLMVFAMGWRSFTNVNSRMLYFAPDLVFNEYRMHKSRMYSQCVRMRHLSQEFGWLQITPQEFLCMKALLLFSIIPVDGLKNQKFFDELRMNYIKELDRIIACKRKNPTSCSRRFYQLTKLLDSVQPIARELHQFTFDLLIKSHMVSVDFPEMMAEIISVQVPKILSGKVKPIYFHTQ

| SMILES | Potency [1] | Potency [2] | outcome [3] | Potency [4] | Potency [5] | Potency [6] | Potency [7] | Potency [8] | Potency [9] | Potency [10] |
| --- | --- | --- | --- | --- | --- | --- | --- | --- | --- | --- |
| C[CH2][Hg][S]c1ccccc1C(=O)O | 17.2 µM (active) and 11.9 µM (active) | 7.7 µM (active) and 7.5 µM (active) | inactive | 19.3 µM (active) and 23.7 µM (active) | 1.93 µM (active) and 5.96 µM (active) | inactive | 0.686 µM (active) |  |  |  |
| CC1(C)[C@H](C(=O)O[C@H](C#N)c2cccc(Oc3ccccc3)c2)[C@@H]1C=C(Br)Br | inactive | inactive |  |  | inactive | inactive | inactive | inactive | inactive |  |
| C=C(Cl)Cl | inactive | inactive |  |  | inactive | inactive | inactive | inactive |  | inactive |
| COCc1cnc(C2=NC(C)(C(C)C)C(=O)N2)c(C(=O)O)c1 (centres undefined) | inactive | inactive |  | inactive | inactive | inactive | inactive | inactive | inactive | inactive |
| O=C(O)CCCOc1ccc(Cl)cc1Cl | inactive | inactive | inactive | inactive | inactive | inactive | inactive and 44 µM (active) | inactive | inactive |  |
| CN1CC[C@]23c4c5ccc(O)c4O[C@H]2[C@@H](O)C=C[C@H]3[C@H]1C5 | inactive | inactive | inactive |  | inactive | inactive |  | inactive |  |  |
| CCCCCBr | inactive | inactive |  | inactive | inactive | inactive | inactive | inactive | inactive | inactive |
| O=C(N[C@H]1CN2CCC1CC2)c1ccc2c(c1)OCCO2 | inactive | inactive |  | inactive | inactive | inactive | inactive |  |  |  |
| O=C(Cl)OCCOCCOC(=O)Cl | inactive | inactive |  | inactive | inactive | inactive | inactive |  | inactive | inactive |
| COc1ccc2c(c1OC)C(=O)O[C@H]2[C@@H]1c2cc3c(cc2CCN1C)OCO3 | inactive | inactive | inactive | inactive | 5.96 µM (active) | inactive | inactive | inactive |  |  |
| CC(C)(C)NCC(O)c1cc(Cl)c(N)c(C(F)(F)F)c1 (centres undefined) | inactive | inactive | inactive | inactive | 9.44 µM (active) | inactive | inactive | inactive | 7.5 µM (active) | inactive |
| CC(Cl)C(=O)O (centres undefined) | inactive | inactive |  | inactive | inactive | inactive | inactive | inactive |  |  |
| Nc1ccccc1C(=O)OCC(O)CO (centres undefined) | inactive | inactive |  | inactive | inactive | inactive | inactive | inactive | inactive | inactive |
| Cc1cnc(C2=NC(C)(C(C)C)C(=O)N2)c(C(=O)O)c1 (centres undefined) | inactive | inactive |  |  | inactive | inactive | inactive | inactive | inactive | inactive |
| O=C(NCNC(=O)NC1C(=O)NC(=O)N1CO)NC1C(=O)NC(=O)N1CO (centres undefined) | inactive | inactive | inactive | inactive | inactive | inactive | inactive |  | inactive |  |
| C[N+](C)(C)CC1CO1 (centres undefined) | inactive | inactive |  | inactive | inactive | inactive | inactive | inactive | inactive | inactive |
| COP(=O)(OC)OC(Br)C(Cl)(Cl)Br (centres undefined) | inactive | 61.2 µM (active) and 61.1 µM (active) |  | inactive | inactive | inactive | 12.2 µM (active) | inactive | inactive | inactive |
| NP(N)(=O)NC(=O)c1ccc(F)cc1 | inactive | inactive | inactive | inactive | inactive | inactive | inactive | inactive | inactive | inactive |
| CCC1(C2=NCCN2)Cc2ccccc2O1 (centres undefined) | inactive | inactive | inactive | inactive | inactive | inactive | inactive |  |  | inactive |
| Clc1ccc2ccccc2c1 | inactive | inactive |  | inactive | inactive | inactive | inactive | inactive | inactive | inactive |
| COc1cc(CC#N)cc(OC)c1OC | inactive | inactive |  | inactive | inactive | inactive | inactive | inactive | inactive | inactive |
| O=C(O)c1ccc(=O)[nH]c1 | inactive | inactive |  | inactive | inactive | inactive | inactive |  | inactive | inactive |
| O=CC=O | inactive | inactive | inactive | inactive | inactive | inactive | inactive | inactive | inactive | inactive |
| CN(C)N | inactive | inactive |  |  | inactive | inactive | inactive | inactive | inactive |  |
| CC(C)(C)N(NC(=O)c1ccc(Cl)cc1)C(=O)c1ccccc1 | inactive | inactive |  | inactive | 3.83 µM (active) | inactive | inactive | inactive | 2.71 µM (active) | inactive |
| ClCc1ccccc1Cl | inactive | inactive |  | inactive | inactive | inactive | inactive | inactive | inactive |  |
